For five molecules, composite z-score and z-score results are on record in PubChem BioAssay.

Structures are written as SMILES. Calls of active or inactive are those of the source. Unless noted, how the calls were made is not given here.

The nature of experiment [1]: compounds binding Alexa647 anti-His antibody – biochemical, small-molecule microarray, 635 nm fluorescence, artefact control for SMM control protein annotation, primary screen (AID 1128).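 Further: score merges feature fluorescence with signal-to-noise for each printed compound spot.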 Particulars: higher = more signal.
In experiment [2] the test system is Human papillomavirus type 1a E7 protein (residues 1-88). Briefly: HPV1a E7 small-molecule binders, primary screen, biochemical, small-molecule microarray, residues 1-88, 635 nm (AID 1129). The following applies: small-molecule microarray binding, fluorescence 635 nm; higher = more signal.
Experiment [3] addresses Focal adhesion kinase 1 (Homo sapiens) (UniProt Q05397). Briefly: PTK2 protein binding on printed compound slides – biochemical, small-molecule microarray, 635/667 nm fluorescence, BSA, DTT, primary screen (AID 1130).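 Further: composite of spot emission at 667 nm and signal to noise over triplicate slides.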 The following applies: 635 nm fluorescence, higher = more signal.
Experiment [4] deals with Fibrinogen (Alexa647-labelled). Briefly: Alexa647-fibrinogen binding to printed small molecules – biochemical, small-molecule microarray, 635/667 nm fluorescence, artefact control for SMM control-protein annotation, profiling panel (AID 1131).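 Further: z-score merges 667 nm fluorescence with per-spot signal-to-noise over triplicate slides.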 The following applies: fibrinogen-A647 binding fluorescence, higher = more signal.
In experiment [5] the target is Follistatin (Homo sapiens) (UniProt P19883). Briefly: FST protein binding to printed compounds – biochemical, small-molecule microarray, 635/667 nm fluorescence, primary screen (AID 1132). The following applies: 635 nm fluorescence, higher = more signal.
Sequence of Follistatin (Homo sapiens) (P19883 whole entry, looked up): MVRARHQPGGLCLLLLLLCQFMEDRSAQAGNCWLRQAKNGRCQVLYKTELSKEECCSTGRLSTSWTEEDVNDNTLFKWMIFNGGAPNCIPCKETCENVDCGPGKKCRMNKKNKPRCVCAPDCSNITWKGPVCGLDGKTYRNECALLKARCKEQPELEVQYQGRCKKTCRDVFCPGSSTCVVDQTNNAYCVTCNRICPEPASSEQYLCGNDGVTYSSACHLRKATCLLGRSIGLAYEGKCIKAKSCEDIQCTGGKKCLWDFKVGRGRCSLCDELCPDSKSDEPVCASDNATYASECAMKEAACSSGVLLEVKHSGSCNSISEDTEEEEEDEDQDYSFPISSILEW
In experiment [6] the target is Fibroblast growth factor 2 (Homo sapiens) (UniProt P09038). Briefly: basic fibroblast growth factor binding to printed compounds – biochemical, small-molecule microarray, 635/667 nm fluorescence, primary screen (AID 1133). Particulars: FGF2, fluorescence 635/667, higher = more signal.
Sequence of Fibroblast growth factor 2 (Homo sapiens) (P09038 whole entry, looked up): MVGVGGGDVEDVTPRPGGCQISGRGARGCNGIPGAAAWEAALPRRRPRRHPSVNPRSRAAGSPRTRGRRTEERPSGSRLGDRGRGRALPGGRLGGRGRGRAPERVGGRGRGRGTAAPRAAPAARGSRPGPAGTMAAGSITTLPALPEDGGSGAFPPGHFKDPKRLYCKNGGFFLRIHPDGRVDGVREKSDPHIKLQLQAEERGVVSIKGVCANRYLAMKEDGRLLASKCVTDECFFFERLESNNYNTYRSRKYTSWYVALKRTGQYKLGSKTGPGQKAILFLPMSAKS
Experiment [7] in a line: JC-1 mitochondrial potential readout, lung cancer cells – cell-based, A549, JC-1 fluorescence, basal, 24 h, 100 nL, profiling panel (AID 1138).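 Further: A549 lung adenocarcinoma cells under basal conditions with no added stimulus; test concentration not given here.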 Particulars: higher = more signal.
In a further experiment the test system is Lefty1. Briefly: Lefty1 protein binding to printed compounds – biochemical, small-molecule microarray, 635/667 nm fluorescence, primary screen (AID 1139). The following applies: fluorescence 635/667, higher = more signal.
Experiment [8] deals with wheat germ agglutinin (Triticum aestivum), Alexa647-labelled. Briefly: Alexa647-WGA lectin binding to printed small molecules – biochemical, small-molecule microarray, 635/667 nm fluorescence, artefact control for SMM control-protein annotation, profiling panel (AID 1140).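 Further: score merges 667 nm feature emission with signal to noise over triplicate slides.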 The following applies: WGA-A647 binding, 635 nm fluorescence, higher = more signal.
For experiment [9], the target named is Luciferin 4-monooxygenase (Photinus pyralis) (UniProt P08659). Briefly: inhibition of purified Photinus pyralis luciferase – biochemical, luminescence, purified enzyme, 2006 set, primary screen (AID 1141).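 Further: cell-free assay with purified firefly luciferase at 100 ng per well in PBS; test concentration not given here.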 The following applies: purified firefly luciferase, SteadyGlo luminescence, 30 min; higher = more signal, called active from +8 up or from −8 down.
Sequence of Luciferin 4-monooxygenase (Photinus pyralis) (P08659 whole entry, looked up): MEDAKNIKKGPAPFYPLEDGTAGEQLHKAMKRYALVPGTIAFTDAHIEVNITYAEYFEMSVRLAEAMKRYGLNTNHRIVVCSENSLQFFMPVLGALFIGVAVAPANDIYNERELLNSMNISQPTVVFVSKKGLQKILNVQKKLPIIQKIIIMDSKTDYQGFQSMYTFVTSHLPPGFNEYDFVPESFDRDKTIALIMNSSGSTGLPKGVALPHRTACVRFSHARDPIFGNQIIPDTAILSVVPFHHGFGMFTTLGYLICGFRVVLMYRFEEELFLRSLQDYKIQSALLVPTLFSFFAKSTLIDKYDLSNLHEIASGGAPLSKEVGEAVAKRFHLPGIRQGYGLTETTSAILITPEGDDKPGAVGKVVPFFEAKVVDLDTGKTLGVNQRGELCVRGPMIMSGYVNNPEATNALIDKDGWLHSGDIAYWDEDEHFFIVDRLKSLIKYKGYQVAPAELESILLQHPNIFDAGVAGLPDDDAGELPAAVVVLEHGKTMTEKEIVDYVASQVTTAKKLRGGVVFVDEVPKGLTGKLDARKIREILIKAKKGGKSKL
Experiment [10] relates to Wnt5a (protein binding on small-molecule microarray). Briefly: small molecules binding Wnt5a protein – biophysical, small-molecule microarray, 635/667 nm fluorescence, primary screen (AID 1142).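 Further: fluorescence read at 667 nm with signal to noise per printed feature.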 Particulars: 635 nm fluorescence, higher = more signal.
Experiment [11] in a line: ATP-based viability of Huh7 replicon cells – cell-based, CellTiter-Glo luminescence, basal, 48 h, cytotoxicity control for HCV replication inhibitor project, primary screen (AID 1143).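 Further: Huh7 hepatoma cells carrying a hepatitis C replication reporter with no stimulus; test concentration not given here.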 Particulars: higher = more signal, called active from +8 up or from −8 down. (A replicon is a self-replicating genome or part of one, used to study replication in cells.)
Experiment [12] is described as follows: Pseudomonas biofilm growth suppression – PAO1 strain, BacTiter-Glo luminescence, LB-PBS, primary screen (AID 1144). Particulars: P. aeruginosa PAO1 biofilm, 12 h, higher = more signal.
A short description of experiment [13]: basal CRE-LacZ reporter activity in PC12 – cell-based, unstimulated, primary screen (AID 1145). Particulars: no forskolin, luminescence, 4.5 h, higher = more signal, called active from +8 up or from −8 down.
Experiment [14] is described as follows: forskolin-driven CRE-LacZ activity in PC12 – cell-based, CRE-LacZ reporter, forskolin-stimulated, primary screen (AID 1146).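 Further: PC12 cells with 6xCRE LacZ reporter stimulated by forskolin 10 µM; beta-galactosidase reporter signal reflecting CREB driven transcription.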 The following applies: luminescence, 4.5 h, higher = more signal, called active from +8 up or from −8 down.
Experiment [15] addresses Streptavidin (Streptomyces avidinii) (UniProt P22629). Briefly: compounds binding control protein streptavidin – biophysical, small-molecule microarray, 635/667 nm fluorescence, artefact control for SMM compound annotation, primary screen (AID 1147).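 Further: signal reflects streptavidin binding to arrayed compounds as a control protein.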 Particulars: higher = more signal.
The nature of experiment [16]: probe aInhba binding on compound microarray – biochemical, small-molecule microarray, 635/667 nm fluorescence, primary screen (AID 1148).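 Further: score merges 667nm spot fluorescence with signal-to-noise for antibody binding to printed compounds.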 Particulars: higher = more signal.
Experiment [17] concerns the target Torsin-1A (Homo sapiens) (UniProt O14656). Briefly: TOR1A wild-type binding on microarray – cell lysate, small-molecule microarray, lysate, 635/667 nm, primary screen (AID 1149). The following applies: COS7 hTOR1A-WT lysate, 635 nm fluorescence, higher = more signal.
Experiment [18] has the same target. Briefly: torsin A mutant lysate binding on microarrays – cell lysate, small-molecule microarray, COS7 lysate, 635/667 nm fluorescence, primary screen (AID 1150).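 Further: score pools 667 nm emission and signal to noise measuring lysate protein binding.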 The following applies: COS7 hTOR1A mutant lysate, 635 nm fluorescence, higher = more signal.
For experiment [19], the system named is Sonic hedgehog protein (Shh). Briefly: Sonic hedgehog microarray binding compounds – biochemical, small-molecule microarray, 635/667 nm fluorescence, primary screen (AID 1151).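 Further: Shh protein binding to compounds spotted on small-molecule microarray slides; score combines spot fluorescence intensity with signal-to-noise across triplicate slides.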 The following applies: 635 nm fluorescence, higher = more signal.

Sequence of Torsin-1A (Homo sapiens) (O14656 whole entry, looked up): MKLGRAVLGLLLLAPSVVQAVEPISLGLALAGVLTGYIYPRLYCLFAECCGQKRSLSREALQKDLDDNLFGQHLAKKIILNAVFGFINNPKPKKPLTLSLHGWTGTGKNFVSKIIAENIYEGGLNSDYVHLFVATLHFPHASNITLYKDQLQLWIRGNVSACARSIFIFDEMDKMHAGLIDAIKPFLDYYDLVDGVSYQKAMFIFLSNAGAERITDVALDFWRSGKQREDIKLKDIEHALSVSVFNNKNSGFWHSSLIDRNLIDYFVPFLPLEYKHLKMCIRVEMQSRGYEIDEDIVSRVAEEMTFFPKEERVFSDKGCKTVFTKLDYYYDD
Sequence of Focal adhesion kinase 1 (Homo sapiens) (Q05397 whole entry, looked up): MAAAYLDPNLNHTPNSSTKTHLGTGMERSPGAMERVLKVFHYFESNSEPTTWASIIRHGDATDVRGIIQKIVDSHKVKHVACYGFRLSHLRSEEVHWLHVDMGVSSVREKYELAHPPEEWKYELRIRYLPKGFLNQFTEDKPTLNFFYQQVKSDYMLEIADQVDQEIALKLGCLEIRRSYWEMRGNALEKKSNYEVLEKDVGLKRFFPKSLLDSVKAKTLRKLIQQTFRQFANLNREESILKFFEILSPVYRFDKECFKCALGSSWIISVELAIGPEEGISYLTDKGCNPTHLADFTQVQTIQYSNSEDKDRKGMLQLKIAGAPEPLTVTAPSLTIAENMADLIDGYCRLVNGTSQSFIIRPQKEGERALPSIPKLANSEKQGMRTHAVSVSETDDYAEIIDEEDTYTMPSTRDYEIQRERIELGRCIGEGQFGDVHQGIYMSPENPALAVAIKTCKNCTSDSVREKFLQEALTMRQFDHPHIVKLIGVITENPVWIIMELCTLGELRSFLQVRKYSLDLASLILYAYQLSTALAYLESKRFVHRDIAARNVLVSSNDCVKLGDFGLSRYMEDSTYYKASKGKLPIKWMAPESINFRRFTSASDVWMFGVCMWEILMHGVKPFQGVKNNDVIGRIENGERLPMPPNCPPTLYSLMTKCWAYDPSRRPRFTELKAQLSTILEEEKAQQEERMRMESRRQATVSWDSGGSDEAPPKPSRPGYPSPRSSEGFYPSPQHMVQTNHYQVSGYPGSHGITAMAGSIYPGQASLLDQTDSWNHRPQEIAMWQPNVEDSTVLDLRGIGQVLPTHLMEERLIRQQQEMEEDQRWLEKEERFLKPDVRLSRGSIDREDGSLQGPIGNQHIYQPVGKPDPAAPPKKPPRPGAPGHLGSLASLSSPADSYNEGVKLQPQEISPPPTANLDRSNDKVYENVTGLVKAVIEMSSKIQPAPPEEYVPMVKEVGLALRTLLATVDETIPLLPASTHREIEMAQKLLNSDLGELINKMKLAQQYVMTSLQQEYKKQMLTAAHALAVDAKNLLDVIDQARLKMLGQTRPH
Sequence of Streptavidin (Streptomyces avidinii) (P22629 whole entry, looked up): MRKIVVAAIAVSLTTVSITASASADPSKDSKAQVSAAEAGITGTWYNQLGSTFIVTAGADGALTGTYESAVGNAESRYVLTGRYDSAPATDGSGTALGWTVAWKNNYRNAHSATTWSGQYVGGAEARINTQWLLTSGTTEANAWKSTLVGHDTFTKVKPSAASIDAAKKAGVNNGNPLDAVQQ

As to `CCOC(=O)c1ccc(NC(=O)O[C@H]2[C@H](OC(=O)Nc3ccc4c(c3)OCO4)[C@H](OC(=O)Nc3ccc4c(c3)OCO4)[C@@H](OC)O[C@@H]2CO)cc1`, the composite z-score in experiment [1] was determined as 1.73; in experiment [2], 1.26; in [3], 0.812; in experiment [4] it was 1.01; in [5], 1.38; in experiment [6] it was 1.42. Moreover, the composite z-score is 1.24 in the experiment on Lefty1; 0.743 in experiment [8]; 0.662 in experiment [10]; 0.245 in [15]; 0.386 in experiment [16]; 0.807 with Torsin-1A (Homo sapiens) [17]. In addition, the composite z-score with Torsin-1A (Homo sapiens) [18] was 0.505; in experiment [19] it was 1.76. The z-score in experiment [7] was -0.551; in [9] it was -9.03 (active); in experiment [11], -2.23 (inactive); in [12], 1.55 (inactive); in experiment [13] it was 0.0918 (inactive); in [14], -0.195 (inactive).

Turning to `COCCOC(=O)N1C(=O)[C@@]2(c3cc(C#CC4(O)CCCCCC4)ccc31)[C@H](c1ccc(O)cc1)N1[C@H](c3ccccc3)[C@H](c3ccccc3)OC(=O)[C@H]1[C@@H]2C(=O)NC[C@H](O)c1ccccc1`, the composite z-score came to 0.496 in experiment [1]; 1.16 in experiment [2]; 0.987 in [3]; 0.87 in [4]; 1.26 in [5]; 1.64 in [6]. Moreover, the composite z-score is 1.28 in the experiment with Lefty1; 0.733 in [8]; 0.677 in experiment [10]; 0.383 in [15]; -0.125 in [16]; 0.116 with Torsin-1A (Homo sapiens) [17]. Further, the composite z-score with Torsin-1A (Homo sapiens) [18] was found to be 1.09; in experiment [19], 1.21. Besides, the z-score in experiment [7] is -0.939; in experiment [9] it was -0.001 (inactive); in experiment [11] it was -1.48 (inactive); in experiment [12], -0.277 (inactive); in experiment [13] it was 0.712 (inactive); in [14], -0.61 (inactive).

For `CCOC(=O)C[C@H]1[C@H](OC(=O)Cc2ccc3c(c2)OCO3)[C@@H](NC(=O)CC(C)C)c2cc(OCCCO)ccc2N1C(=O)Cc1ccc(OC)cc1`, the composite z-score is -0.114 in experiment [1]; 0.0383 in [2]; -0.224 in [3]; 0.641 in experiment [4]; -0.123 in experiment [5]; 0.11 in [6]. Moreover, the composite z-score in the experiment on Lefty1 was -0.194; in experiment [8] it was 0.62; in [10], -0.199; in experiment [15] it was -0.0258; in experiment [16] it was -0.0471; with Torsin-1A (Homo sapiens) [17], 0.288. Besides, the values for the composite z-score (with Torsin-1A (Homo sapiens) [18]; in experiment [19]) were -0.115 and -0.113, respectively. Also, the z-score in experiment [7] is 0.903; in experiment [9] it was -1.91 (inactive); in experiment [11], -1.04 (inactive); in [12], 0.29 (inactive); in experiment [13], 0.0918 (inactive); in experiment [14], -0.513 (inactive).

As to `COCCOC(=O)N1C(=O)[C@@]2(c3cc(C#CCCO)ccc31)[C@H](C(=O)Nc1nc3ccccc3s1)[C@H]1C(=O)O[C@H](c3ccccc3)[C@H](c3ccccc3)N1[C@@H]2c1ccccc1OCCO`, the composite z-score in experiment [1] was 1.87; in experiment [2], 1.2; in experiment [3], 0.764; in experiment [4], 0.866; in experiment [5] it was 1.12; in [6], 0.69. Besides, the composite z-score worked out at 0.573 in the experiment on Lefty1; 0.902 in [8]; 0.585 in [10]; 0.968 in [15]; 0.949 in experiment [16]; 0.759 in the experiment with Torsin-1A (Homo sapiens) [17]. Further, the composite z-score with Torsin-1A (Homo sapiens) [18] came out at 1.12; in experiment [19] it was 0.881. Besides, the z-score in [7] is -2.25; in experiment [9], -0.551 (inactive); in experiment [11], -1.41 (inactive); in experiment [12], 0.235 (inactive); in [13], -0.0526 (inactive); in experiment [14], 0.595 (inactive).

`CC1CC/C=C\[C@H]2OC34C=CCN(C(C)C)C(=O)[C@H]3N(CCCCCCO)C(=O)[C@@H]4C2C(=O)O1` (stereo not given in full): the composite z-score in [1] was -0.641; in [2], -1.09; in experiment [3] it was -0.278; in experiment [4], -1.25; in experiment [5], -0.583; in experiment [6], -1.09. Besides, the composite z-score in the experiment on Lefty1 was -0.547; in [8], -0.451; in experiment [10] it was -0.574; in experiment [15] it was -0.931; in [16] it was -0.323; with Torsin-1A (Homo sapiens) [17] it was -1.83. Moreover, the composite z-score with Torsin-1A (Homo sapiens) [18] was -1.19; in experiment [19] it was -0.159. The z-score in experiment [7] was 0.378; in experiment [9], -3.19 (inactive); in [11], -0.183 (inactive); in experiment [12], -1.31 (inactive); in [13], -0.342 (inactive); in experiment [14], -0.816 (inactive).
